Compounds with a hit are over-represented: about 1.7% of the library has one in this group of screens.
OPRM1-OPRD1 ag – agonists of OPRM1-OPRD1 heterodimerization, primary screen, cell-based, luminescence; AID 504326, 2011; 0.3% of 340,000 active; activation, % at 9.3 µM; cells; in the data active = activation above about 18%;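 also: 0% = vehicle-treated cells and 100% = reference agonist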
Target sequence (P35372 whole entry, looked up): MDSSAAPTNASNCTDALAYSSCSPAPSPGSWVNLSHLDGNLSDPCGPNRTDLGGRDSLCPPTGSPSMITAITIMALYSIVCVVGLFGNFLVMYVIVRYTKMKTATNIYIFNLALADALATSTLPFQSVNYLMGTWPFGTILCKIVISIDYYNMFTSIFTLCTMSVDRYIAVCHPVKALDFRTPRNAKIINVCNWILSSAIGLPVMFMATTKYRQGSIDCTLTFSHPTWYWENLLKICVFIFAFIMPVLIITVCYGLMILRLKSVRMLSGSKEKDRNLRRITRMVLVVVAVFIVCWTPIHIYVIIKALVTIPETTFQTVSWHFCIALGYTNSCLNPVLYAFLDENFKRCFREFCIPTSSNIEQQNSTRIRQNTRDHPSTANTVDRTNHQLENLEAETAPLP
Target sequence (P41143 whole entry, looked up): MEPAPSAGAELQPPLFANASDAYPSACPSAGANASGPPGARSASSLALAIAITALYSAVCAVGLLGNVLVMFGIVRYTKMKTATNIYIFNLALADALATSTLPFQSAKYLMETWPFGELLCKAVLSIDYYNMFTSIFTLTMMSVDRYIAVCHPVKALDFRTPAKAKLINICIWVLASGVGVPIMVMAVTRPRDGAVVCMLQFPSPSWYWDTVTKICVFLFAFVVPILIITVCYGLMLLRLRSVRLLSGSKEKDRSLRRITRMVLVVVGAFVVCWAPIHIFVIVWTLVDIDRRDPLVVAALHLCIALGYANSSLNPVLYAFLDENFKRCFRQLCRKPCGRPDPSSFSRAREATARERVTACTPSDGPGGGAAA
beta cell repl – inducers of MIN6 beta-cell proliferation, primary screen, ATP luminescence, uHTS; proliferation, % at 10 µM; 0.29% of 330,000 active; MIN6 cells proliferation, ATPlite luminescence, 48 h; cells starved in 0.2% serum; 100% = growth in 10% serum; AID 2380, 2010;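 active = compounds whose signal lies at least 3.5 SD above the mean of all wells on their plate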;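 also: 0% = DMSO-treated cells in low-serum medium and 100% = 10% serum control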
V-ATPase pHluor – regulators of yeast V-ATPase proton pumping, primary screen, pHLuorin cytosolic pH fluorescence. 0.37% of 350,000 active. response, % at 10 µM. S. cerevisiae; in the data active = response mostly above about 7.3%, no sharp cut-off; inactive = mostly below about 5.4%; also: actives read high
HTR5A inv ctr – HTR5A inverse agonists in luminescence cell assay, primary screen, counter-screen for OPRM1-OPRD1 heterodimer inverse agonist project, full-deck HTS. 5-hydroxytryptamine receptor 5A (Homo sapiens), P47898. HTR5A cell line, inverse agonism. inhibition, % at 9.3 µM. 0.083% of 340,000 active; in the data active = inhibition mostly above about 23%, no sharp cut-off; inactive = mostly below about 18%;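 also: 0% = cells with DMSO and 100% = no-cell wells with DMSO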
HTR5A ag ctr – HTR5A agonists in luminescence cell assay, primary screen, counter-screen for OPRM1-OPRD1 heterodimer agonist project, full-deck HTS. 5-hydroxytryptamine receptor 5A (Homo sapiens), P47898. cell-based. activation, % at 9.3 µM. 0.61% of 340,000 active. AID 504692, 2011; in the data active = activation mostly above about 9.5%, no sharp cut-off; inactive = mostly below about 7.6%;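 also: 0% = cells with vehicle only and 100% = reference agonist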
OPRM1-OPRD1 inv – inverse agonists of MOR-DOR heterodimerization, primary screen, cell-based, luminescence. 0.21% of 340,000 active. cell-based MOR-DOR heterodimer luminescence, inverse agonism. inhibition, % at 9.3 µM. Mu-type opioid receptor (Homo sapiens) + Delta-type opioid receptor (Homo sapiens), …; in the data active = inhibition above about 22%, passing the limit was not always enough;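 also: 0% = cells with DMSO and 100% = wells without cells with DMSO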
V-ATPase pH SP – yeast V-ATPase proton pumping modulators, confirmation, S. cerevisiae, pH-sensitive GFP, second cherry-pick; shares compounds with V-ATPase pHluor; S. cerevisiae pHLuorin cytosolic pH, V-ATPase proton transport; 2% of 980 active; AID 602197, 2012; response, % at 10 µM; in the data active = response above about 24%;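 also: plate controls were vehicle wells for no effect and positive control wells for full effect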
Active calls of the source: *; ! = repeats disagree.

`O=C(O)c1ccc(CS(=O)(=O)Cc2ccccc2F)o1` gave OPRM1-OPRD1 ag -1, beta cell repl -1, V-ATPase pHluor 9.0*, HTR5A inv ctr -11, HTR5A ag ctr 4, OPRM1-OPRD1 inv 7 and V-ATPase pH SP 0.
Screening COc1cc2c(cc1OC)CN(Cc1ccccc1)CC2 returned OPRM1-OPRD1 ag -2, beta cell repl 1, V-ATPase pHluor -4, HTR5A inv ctr -1, HTR5A ag ctr -1 and OPRM1-OPRD1 inv 9.
`Cc1cccc(NC(=O)COC(=O)c2nn(-c3ccccc3C(F)(F)F)cc2O)c1C` gave V-ATPase pHluor -1.
`CN1CCN(C2=C(NS(=O)(=O)c3cccs3)C(=O)c3ccccc3C2=O)CC1` gave OPRM1-OPRD1 ag 2, beta cell repl -3, V-ATPase pHluor -2, HTR5A inv ctr -22, HTR5A ag ctr 8 and OPRM1-OPRD1 inv -10.
COc1ccc2c(c1)[nH]c1c(=O)n(/N=C/C3C(C)C=C(C)CC3C)c(=O)[nH]c12 (stereo not drawn) was read as OPRM1-OPRD1 ag 7, beta cell repl -6, V-ATPase pHluor 2, HTR5A inv ctr 33, HTR5A ag ctr 0 and OPRM1-OPRD1 inv -32.
Screening COc1cc(OC)cc(C(=O)c2c(C)c(C#N)c3ccccn23)c1 returned OPRM1-OPRD1 ag -2, beta cell repl 0, V-ATPase pHluor 1, HTR5A inv ctr -3, HTR5A ag ctr 1 and OPRM1-OPRD1 inv 12.
Screening CC(=O)Nc1ccc(NC(=O)c2ccc(NS(=O)(=O)c3cc(C(C)(C)C)cc(C)c3C)cc2)cc1 returned OPRM1-OPRD1 ag -1, beta cell repl -2, V-ATPase pHluor 11*, HTR5A inv ctr 11, HTR5A ag ctr -4, OPRM1-OPRD1 inv 6 and V-ATPase pH SP 2.
Screening CN(C)N1C(=O)CC(N2CCCC2)C1=O (stereo not drawn) returned OPRM1-OPRD1 ag -1, beta cell repl 2, V-ATPase pHluor 11*, HTR5A inv ctr 1, HTR5A ag ctr 0, OPRM1-OPRD1 inv 7 and V-ATPase pH SP 2.
For O=[n+]1c2c(n([O-])c3cc(F)c(N4CCCC4)cc31)CCC2 the results were OPRM1-OPRD1 ag -4, beta cell repl 6, V-ATPase pHluor 4, HTR5A inv ctr -12, HTR5A ag ctr 4 and OPRM1-OPRD1 inv 15.
`Cc1ccc(C(=O)NNc2ncnc3c2cnn3C)cc1` gave OPRM1-OPRD1 ag -4, beta cell repl -1, V-ATPase pHluor -2, HTR5A inv ctr -20, HTR5A ag ctr 4 and OPRM1-OPRD1 inv 21.
COC(=O)c1[nH]c2c(c1C)C(=O)CC(c1cccc(OC)c1)C2 (stereo not drawn) was read as OPRM1-OPRD1 ag -2, beta cell repl -5, V-ATPase pHluor 13*, HTR5A inv ctr -17, HTR5A ag ctr 4, OPRM1-OPRD1 inv 11 and V-ATPase pH SP -2.
O=C(NC1CCCCCC1)c1ccc(OCC2CCCO2)cc1 (stereo not drawn) was read as OPRM1-OPRD1 ag -3, beta cell repl -2, V-ATPase pHluor 7.8*, HTR5A inv ctr -4, HTR5A ag ctr 0, OPRM1-OPRD1 inv 16 and V-ATPase pH SP 1.
For COc1ccc(CNC(=O)Cc2c[nH]c3ccccc23)cc1OC the results were OPRM1-OPRD1 ag -2, beta cell repl -1, V-ATPase pHluor 0, HTR5A inv ctr 8, HTR5A ag ctr -2 and OPRM1-OPRD1 inv 10.
CN(C1CCCCC1)C(CNS(=O)(=O)c1ccccc1)c1ccccc1 (stereo not drawn) was read as OPRM1-OPRD1 ag 3, beta cell repl 0, V-ATPase pHluor 1, HTR5A inv ctr 0, HTR5A ag ctr 3 and OPRM1-OPRD1 inv -16.
O=C(NCCC1=CCCCC1)C1CCCN(S(=O)(=O)c2cccc3cccnc23)C1 (stereo not drawn) was read as OPRM1-OPRD1 ag 0, beta cell repl -3, V-ATPase pHluor 7.3*, HTR5A inv ctr -5, HTR5A ag ctr 2, OPRM1-OPRD1 inv 1 and V-ATPase pH SP 0.
Screening COc1ccc(N/N=C(\C=N\O)C(=O)c2ccc(OC)cc2)cc1 returned OPRM1-OPRD1 ag -2, beta cell repl -3, V-ATPase pHluor 1, HTR5A inv ctr -2, HTR5A ag ctr 1 and OPRM1-OPRD1 inv 11.
Cc1cc(C)nc(NNS(=O)(=O)c2c(C)cc(C(C)(C)C)cc2C)n1 was read as OPRM1-OPRD1 ag -5, beta cell repl 3, V-ATPase pHluor 0, HTR5A inv ctr 12, HTR5A ag ctr -5 and OPRM1-OPRD1 inv 25.
`C=CCN(C(=O)c1csnn1)C(C(=O)NCc1ccc(F)cc1)c1sccc1C` (stereo not drawn) gave OPRM1-OPRD1 ag 1, beta cell repl -3, V-ATPase pHluor -5, HTR5A inv ctr -14, HTR5A ag ctr -1 and OPRM1-OPRD1 inv -6.
O=c1[nH]cnc2c1ccn2C1OC(CO)C(O)C1O (stereo not drawn) was read as OPRM1-OPRD1 ag -3, V-ATPase pHluor 1, HTR5A inv ctr 18, HTR5A ag ctr 1 and OPRM1-OPRD1 inv 15.
Screening COc1cccc2c1nc(C)c1cc(C)oc12 returned OPRM1-OPRD1 ag -1, beta cell repl 0, V-ATPase pHluor 11*, HTR5A inv ctr 24, HTR5A ag ctr -15, OPRM1-OPRD1 inv 5 and V-ATPase pH SP -4.
COC(=O)c1[nH]c(=O)c2ccccc2c1OCc1ccccc1 was read as OPRM1-OPRD1 ag -2, beta cell repl -1, V-ATPase pHluor 5, HTR5A inv ctr -7, HTR5A ag ctr 1 and OPRM1-OPRD1 inv 12.
CN(Cc1ccccc1)C(=O)CN1C(=O)NC(C)(c2ccc(Cl)cc2)C1=O (stereo not drawn) was read as OPRM1-OPRD1 ag -2, beta cell repl -3, V-ATPase pHluor 0, HTR5A inv ctr 10, HTR5A ag ctr 0 and OPRM1-OPRD1 inv 13.
C[C@H](c1ccccc1)n1nnc(COCc2ccccc2)c1C#CCOCc1ccccc1 was read as OPRM1-OPRD1 ag 3, beta cell repl -7, V-ATPase pHluor 9.9*, HTR5A inv ctr 12, HTR5A ag ctr -4, OPRM1-OPRD1 inv -16 and V-ATPase pH SP 1.
COc1ccc(CC(=O)Nc2cccc(-c3nnc(-c4cccc(C)c4)o3)c2)cc1OC was read as OPRM1-OPRD1 ag 1, beta cell repl -7, V-ATPase pHluor 1, HTR5A inv ctr -26, HTR5A ag ctr -11 and OPRM1-OPRD1 inv -4.
CCn1c(C)nc2cc(C(=O)NNC(=S)Nc3ccc(OC)cc3)ccc21 was read as OPRM1-OPRD1 ag -4, beta cell repl 1, V-ATPase pHluor 4, HTR5A inv ctr 9, HTR5A ag ctr -3 and OPRM1-OPRD1 inv 21.

Screening data: PubChem, several laboratories
